Calls of active or inactive are those of the source.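 How the source made its calls: active means IC50 below 10 µM at human M5 in a calcium flux test, acting as a negative modulator; inactive means the rest.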
target: Muscarinic acetylcholine receptor M5 (Homo sapiens) (UniProt P08912); experiment: M5 muscarinic receptor negative allosteric modulators, cell-based, single concentration, human M5 (AID 743025); conditions: CHO-K1 hM5, ACh EC80 calcium flux, Fluo-4; at 10 µM; hits give low values
Sequence (P08912 whole entry, looked up): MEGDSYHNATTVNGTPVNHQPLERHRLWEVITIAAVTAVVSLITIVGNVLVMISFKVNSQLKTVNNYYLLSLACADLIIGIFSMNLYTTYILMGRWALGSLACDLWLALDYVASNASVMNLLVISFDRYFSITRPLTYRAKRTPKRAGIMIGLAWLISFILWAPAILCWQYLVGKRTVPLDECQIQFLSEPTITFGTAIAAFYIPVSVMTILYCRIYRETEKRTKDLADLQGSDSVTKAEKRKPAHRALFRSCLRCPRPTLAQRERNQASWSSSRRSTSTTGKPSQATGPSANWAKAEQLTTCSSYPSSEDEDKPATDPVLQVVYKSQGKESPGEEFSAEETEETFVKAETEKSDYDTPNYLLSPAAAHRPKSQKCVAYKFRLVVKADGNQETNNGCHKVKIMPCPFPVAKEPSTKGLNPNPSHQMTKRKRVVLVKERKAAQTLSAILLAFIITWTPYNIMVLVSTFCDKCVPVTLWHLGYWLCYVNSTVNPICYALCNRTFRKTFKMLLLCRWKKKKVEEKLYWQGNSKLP

Activity remaining, active:
O=C(c1ccc(C(F)(F)F)cc1)N1CCN2C(=O)c3ccccc3C12c1ccccc1 (stereo unspecified) 1.06%
O=C1c2ccccc2C2(c3ccccc3)N1CCN2C(=O)C(Cl)(Cl)Cl (stereo unspecified) 55.1%
Cc1ccc(C23c4ccccc4C(=O)N2CCN3C(=O)c2ccc(F)cc2)cc1 (stereo unspecified) 14.1%
O=C(c1ccc(OC(F)(F)F)cc1)N1CCN2C(=O)c3ccccc3C12c1ccccc1 (stereo unspecified) 1.8%
O=C(c1ccc(OC(F)F)cc1)N1CCN2C(=O)c3ccccc3C12c1ccc(Cl)cc1 (stereo unspecified) 13.3%
O=C(c1ccc(SC(F)(F)F)cc1)N1CCN2C(=O)c3ccccc3C12c1ccc(F)cc1 (stereo unspecified) -0.72%

Activity remaining, inactive:
O=C1c2ccccc2C2(c3ccc(F)cc3)NCCN12 (stereo unspecified) 77.6%
O=C1c2ccccc2C2(c3ccccc3)N1CCN2C(=O)C1CCCC1 (stereo unspecified) 97.8%
Cc1ccc(C(=O)N2CCCN3C(=O)c4ccccc4C23c2ccc(Cl)cc2)cc1 (stereo unspecified) 74.8%
Cc1ccc(C23NCCN2C(=O)c2ccccc23)cc1 (stereo unspecified) 77.4%
O=C(Nc1cccc(C(F)(F)F)c1)N1CCN2C(=O)c3ccccc3C12c1ccccc1 (stereo unspecified) 76.4%
O=C(c1ccc(OC(F)(F)F)cc1)N1CCN2C(=O)c3ccccc3C12c1ccc(F)cc1 (stereo unspecified) 69.4%
O=C(c1cccc(C(F)(F)F)c1)N1CCN2C(=O)c3ncccc3C12c1ccccc1 (stereo unspecified) 76.6%
CSc1cccc(NC(=S)N2CCN3C(=O)c4ccccc4C32c2ccccc2)c1 (stereo unspecified) 77.7%
N#CC1(c2ccccc2)CCCN1C(=O)c1ccccc1 (stereo unspecified) 84.8%
O=C(c1ccccn1)N1CCN2C(=O)c3ccccc3C12c1ccccc1 (stereo unspecified) 100%
O=C(c1ccc(Br)cc1)c1ccccc1C(=O)N1CCCN(C(=O)c2ccccc2)CC1 78.1%
COc1ccc(C23c4ccccc4C(=O)N2CCN3C(=O)c2cccc(C)c2)cc1 (stereo unspecified) 61.1%
O=C(c1ccc(F)cc1)N1CCN2C(=O)c3ncccc3C12c1ccccc1 (stereo unspecified) 65.2%
O=C(c1ccc(C(F)(F)F)cc1)N1CCN2C(=O)c3ncccc3C12c1ccccc1 (stereo unspecified) 72.2%
COc1ccccc1NC(=O)N1CCN2C(=O)c3ccccc3C12c1ccccc1 (stereo unspecified) 86.6%
COc1ccc(C23c4ccccc4C(=O)N2CCN3C(=O)c2ccc(C)cc2)cc1 (stereo unspecified) 68.4%
COc1ccc(C23NCCN2C(=O)c2ccccc23)cc1 (stereo unspecified) 72.7%
O=C(c1cc(F)cc(F)c1)N1CCN2C(=O)c3ncccc3C12c1ccccc1 (stereo unspecified) 75.2%
O=C(c1ccccc1)N1CCN2C(=O)c3ncccc3C12c1ccccc1 (stereo unspecified) 78.7%
O=C(c1ccc(F)cc1)N1CCN2C(=O)c3ccccc3C12c1ccc(Cl)cc1 (stereo unspecified) 78.8%
COc1ccc(C23c4ccccc4C(=O)N2CCN3C(=O)c2ccc(F)cc2)cc1 (stereo unspecified) 62.4%
Cc1ccc(S(=O)(=O)N2CCN3C(=O)c4ccccc4C32c2ccccc2)cc1 (stereo unspecified) 73.4%
O=C(c1ccc2c(c1)CCO2)N1CCN2C(=O)c3ccccc3C12c1ccc(Cl)cc1 (stereo unspecified) 71.1%
O=C(c1ccc(Oc2ccccc2)cc1)N1CCN2C(=O)c3ccccc3C12c1ccccc1 (stereo unspecified) 75.1%
O=C(c1ccc(F)cc1)N1CCN2C(=O)c3ccccc3C12c1ccc(F)cc1 (stereo unspecified) 69.7%
CCCCCC(=O)N1CCN2C(=O)c3ccccc3C12c1ccccc1 (stereo unspecified) 75.3%
O=C(Nc1ccc(F)cc1F)N1CCN2C(=O)c3ccccc3C12c1ccc(Cl)cc1 (stereo unspecified) 77.2%
O=C(c1cccnc1)N1CCN2C(=O)c3ccccc3C12c1ccc(Cl)cc1 (stereo unspecified) 82.6%
O=C(c1ccccn1)N1CCN2C(=O)c3ncccc3C12c1ccccc1 (stereo unspecified) 73.7%
O=C(c1ccc(SC(F)(F)F)cc1)N1CCCN2C(=O)c3ccccc3C12c1ccc(Cl)cc1 (stereo unspecified) 78.5%
